# Test results published in PubChem BioAssay.
# “And” between values parts separate entries of the source, which are not always exact repeats. Identical values can stand only once. The source made the active and inactive calls.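 The calls were made as follows, unless noted: active = inhibition at or above 50% relative to wild type and mutant plate controls; inactive = inhibition below 50%.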
# Columns and labels:
# [1] = inhibitors of mutant huntingtin aggregation, primary screen, imaging, exon1htt(103Q)mCFP cells, high-content imaging (AID 483;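 active = visual image review flags a hit and inhibition of aggregation exceeds 20%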;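 also: compound exposure lasted 3 days before fixation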;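 as to nuclei count: percent of the per-plate median nuclei count of sample wells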); conditions: exon1htt(103Q)mCFP cell line, aggregate imaging, at 2 µM; inhibition of aggregation: stronger effect = higher value; nuclei count: measured here: cell count, toxicity
# [2] = inhibitors of E-selectin induction by TNFa, primary screen, imaging, HUVEC, immunofluorescence, MLSMR starter and 10KST1 sets (AID 487;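 active = visually confirmed hit in the image check and inhibition above 20%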;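 as to inhibition: signal is fraction of cell area covered by stained E-selectin grains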;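 as to nuclei count: 100% = median nuclei count of all wells on the same plate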); conditions: HUVEC TNFalpha-induced E-selectin immunofluorescence imaging, at 2 µM; inhibition: stronger effect = higher value; nuclei count: measured here: cell number, toxicity
# [3] = DUSP6 inhibitors restoring Erk phosphorylation by chemical complementation, primary imaging in DUSP6-transfected HeLa (AID 609;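 active = compounds giving at least 50% inhibition in the cell-based MKP-3 phosphatase rescue imaging test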;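 as to inhibition: phospho-Erk level distribution per well compared with pooled transfected vehicle control wells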); conditions: HeLa MKP-3 transfected, phospho-Erk imaging KS statistic, at 10 µM, cells stimulated with TPA for 15 min
# [4] = molecular target: Dual specificity protein phosphatase 6 (Homo sapiens) (UniProt Q16828); test: as above; conditions: HeLa MKP-3 transfected, phospho-Erk imaging KS statistic; at 10 µM; stronger effect = higher value; cells stimulated with TPA for 15 min
# Sequence of Dual specificity protein phosphatase 6 (Homo sapiens) (Q16828 whole entry, looked up): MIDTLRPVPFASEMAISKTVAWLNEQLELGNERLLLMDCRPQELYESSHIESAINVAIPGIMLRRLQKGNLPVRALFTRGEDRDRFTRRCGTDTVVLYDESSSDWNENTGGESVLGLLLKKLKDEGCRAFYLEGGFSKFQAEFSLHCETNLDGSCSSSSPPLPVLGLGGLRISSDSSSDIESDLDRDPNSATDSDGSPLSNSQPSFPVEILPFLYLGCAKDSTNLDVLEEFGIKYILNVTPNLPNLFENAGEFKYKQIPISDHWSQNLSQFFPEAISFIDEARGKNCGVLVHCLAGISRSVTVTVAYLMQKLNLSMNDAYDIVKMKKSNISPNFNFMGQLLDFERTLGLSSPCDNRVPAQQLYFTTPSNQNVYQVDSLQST
# [5] = molecular target: Voltage-gated potassium channel subunit beta-2 (Rattus norvegicus) (UniProt P62483); test: KvBeta enzyme negative modulators, primary screen, biochemical, NADPH fluorescence (AID 622;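 active = fluorescence slope higher than the sample average by over 3 SD, cut at about -0.22 in these data, passing the limit was not always enough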;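 also: slope of raw intensity against log time taken from 70 to 1610 s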); conditions: recombinant KvBeta, 4-cyanobenzaldehyde reduction, at 10 µM, stronger effect = higher value
# Sequence of Voltage-gated potassium channel subunit beta-2 (Rattus norvegicus) (P62483 whole entry, looked up): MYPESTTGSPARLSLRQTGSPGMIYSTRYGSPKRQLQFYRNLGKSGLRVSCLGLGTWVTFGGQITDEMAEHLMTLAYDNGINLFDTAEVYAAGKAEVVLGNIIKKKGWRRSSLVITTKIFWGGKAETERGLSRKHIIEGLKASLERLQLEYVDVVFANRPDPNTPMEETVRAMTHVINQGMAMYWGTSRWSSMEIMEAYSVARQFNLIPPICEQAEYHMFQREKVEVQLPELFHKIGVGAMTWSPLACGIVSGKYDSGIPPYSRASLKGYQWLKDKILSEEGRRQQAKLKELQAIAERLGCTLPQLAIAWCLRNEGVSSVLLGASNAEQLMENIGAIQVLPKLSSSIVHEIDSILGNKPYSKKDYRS
# [6] = molecular target: Voltage-gated potassium channel subunit beta-2 (Rattus norvegicus) (UniProt P62483); test: KvBeta positive modulators, primary screen, biochemical, NADPH fluorescence (AID 623;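 active = NADPH fluorescence slope more negative than the mean of all samples by about 3 SD, 99.7% confidence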;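 also: fluorescence intensity change per second fitted from 20 to 320 s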); conditions: Recombinant KvBeta, NADPH fluorescence decrease slope, 10 min; at 10 µM; stronger effect = lower value
# [7] = molecular target: Alpha-2C adrenergic receptor (Homo sapiens) (UniProt P18825); test: modulators of alpha2C/GIRK thallium flux, primary screen, cell-based, HEK293 alpha2C/GIRK1/2 (AID 624;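 active = fluorescence slope after compound addition differing from the mean of all screened samples at 99.7% confidence, in either direction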;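 also: slope of fluorescence ratio to pre-addition baseline per second over 15 to 24 s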); conditions: thallium flux BTC fluorescence, at 10 µM, actives lie on both sides
# Sequence of Alpha-2C adrenergic receptor (Homo sapiens) (P18825 whole entry, looked up): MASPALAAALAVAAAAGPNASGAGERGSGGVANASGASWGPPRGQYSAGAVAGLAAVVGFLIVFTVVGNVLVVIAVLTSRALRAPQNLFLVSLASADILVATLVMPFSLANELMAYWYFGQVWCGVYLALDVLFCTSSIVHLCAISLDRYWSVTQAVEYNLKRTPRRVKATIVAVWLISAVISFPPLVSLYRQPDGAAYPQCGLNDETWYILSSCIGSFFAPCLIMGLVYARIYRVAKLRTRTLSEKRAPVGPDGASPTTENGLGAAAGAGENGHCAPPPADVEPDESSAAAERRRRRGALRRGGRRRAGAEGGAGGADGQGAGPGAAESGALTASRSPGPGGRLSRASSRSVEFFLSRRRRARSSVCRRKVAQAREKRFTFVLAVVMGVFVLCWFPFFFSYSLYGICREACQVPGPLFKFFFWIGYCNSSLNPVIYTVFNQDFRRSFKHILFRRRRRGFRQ
# [8] = inhibitors of larval lipid processing in zebrafish, primary screen, whole organism, PED6 fluorescence, gall bladder and intestine (AID 686;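 active = a full or partial loss of lipid-probe fluorescence in the fish gall bladder, intestine or both, judged by eye; inactive = no fluorescence loss, or compound toxic to the fish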;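 also: larvae 5 to 7 days old with five fish per well; signal comes from phospholipase A2 cleavage of quenched PED6 carried via bile; overnight exposure to compound and PED6 before scoring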); conditions: Zebrafish larvae PED6 lipid processing, fluorescence scoring; screened at 20 µM (by protocol)
# [9] = inhibitors of Chlamydomonas gravitaxis, primary screen, whole organism, Chlamydomonas reinhardtii, WT vs cilia-less mutant, absorbance, 96-well (AID 463189); conditions: OD600 absorbance, 2 days, at 10 µM, stronger effect = higher value;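 also: 0% = wild type cc124 cells in DMSO and 100% = ciliumless bld1 mutant cells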
# [10] = inhibitors of Sendai virus-induced IRF3 signaling, primary screen, TLR/RLR signaling modifier project, cell-based, Sendai virus stimulus, luciferase, 10K MLSCN set (AID 602276;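 active = inhibition at or above 50% at 10 µM; inactive = inhibition below 50%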;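 also: firefly luciferase from ISG56 promoter only with Renilla not read in this screen; 0% = Sendai virus plus DMSO and 100% = medium plus DMSO without virus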); conditions: HEK293 RL24 IRF3 luciferase reporter, at 10 µM, stronger effect = higher value
# [11] = inhibitors of poly I:C-induced TLR3 signaling, primary screen, cell-based, poly I:C stimulus, luciferase, 10K MLSCN set (AID 602277;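 active = inhibition of the reporter signal at or above 50%; inactive = inhibition below 50%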); conditions: HEK293-TLR3 RL24 IRF3 luciferase reporter, at 10 µM, stronger effect = higher value
# [12] = molecular target: Muscarinic acetylcholine receptor M4 (Homo sapiens) (UniProt P08173); test: compounds altering M4/GIRK thallium flux, either direction, primary screen, M4 allosteric agonist project, cell-based, HEK293 M4/GIRK, BTC-AM (AID 625;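 active = fluorescence slope after compound addition differing from the mean of all tested samples at 99.7% confidence, mostly higher but some lower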;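 also: thallium influx through GIRK channels coupled to M4 in HEK293 cells with BTC-AM dye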); conditions: at 10 µM, actives lie on both sides
# Sequence of Muscarinic acetylcholine receptor M4 (Homo sapiens) (P08173 whole entry, looked up): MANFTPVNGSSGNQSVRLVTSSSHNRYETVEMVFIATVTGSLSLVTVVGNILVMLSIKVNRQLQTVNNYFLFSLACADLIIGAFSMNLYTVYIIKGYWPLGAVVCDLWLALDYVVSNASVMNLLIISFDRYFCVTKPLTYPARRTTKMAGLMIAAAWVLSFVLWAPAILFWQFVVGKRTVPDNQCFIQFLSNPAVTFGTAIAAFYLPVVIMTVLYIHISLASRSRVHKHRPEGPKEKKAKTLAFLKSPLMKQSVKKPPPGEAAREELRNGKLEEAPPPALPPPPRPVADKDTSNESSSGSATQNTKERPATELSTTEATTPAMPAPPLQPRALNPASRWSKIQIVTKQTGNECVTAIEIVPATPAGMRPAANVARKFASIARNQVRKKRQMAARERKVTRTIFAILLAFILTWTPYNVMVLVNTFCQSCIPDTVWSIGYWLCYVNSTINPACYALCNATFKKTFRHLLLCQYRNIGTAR
# [13] = measured here: cell density z-score
# [14] = measured here: nuclear c-Myc green intensity z-score
# [15] = measured here: nuclear pErk red intensity z-score, stronger effect = higher value
SMILES,inhibition of aggregation [1],nuclei count [1],inhibition [2],nuclei count [2],"z-score [3, 13]","z-score [3, 14]","z-score [3, 15]",inhibition [4],fluorescence slope [5],NADPH fluorescence slope [6],slope [7],outcome [8],inhibition [9],inhibition [10],inhibition [11],fluorescence slope [12]
O=C(c1ccc(F)cc1)C1CCN(CCn2c(=O)[nH]c3ccccc3c2=O)CC1,-3.2% (inactive),96.4%,-46.9% (inactive),112%,0.976,0.365,0.163,14.6% (inactive),-0.453 (inactive),-6.9e-05 (inactive),0.00505 (inactive),inactive,4.84% (inactive) and -9.28% (inactive),0.811% (inactive),31.8% (inactive),
O=c1c(O)c(-c2ccc(O)cc2O)oc2cc(O)cc(O)c12,2.1% (inactive),102%,3% (inactive),114%,-0.466,0.679,0.0465,-0.493% (inactive),-0.439 (inactive),-0.000116 (inactive),0.00575 (inactive),inactive,8.46% (inactive) and 17% (inactive),11.8% (inactive),29.6% (inactive),
CN(C)CCC(c1ccc(Br)cc1)c1ccccn1 (stereo not given),-6% (inactive),111%,-39% (inactive),109%,-1.33,-0.476,0.326,-6.41% (inactive),-0.467 (inactive),-6.3e-05 (inactive),0.00532 (inactive),inactive,0.349% (inactive) and -9.79% (inactive),5.43% (inactive),31.9% (inactive),
CCCC1O[C@@H]2C[C@H]3[C@@H]4CCC5=CC(=O)C=C[C@]5(C)[C@H]4[C@@H](O)C[C@]3(C)[C@]2(C(=O)CO)O1 (stereo not given in full),-17.2% (inactive),58%,-133% (inactive),138%,0.229,-0.532,-0.405,13.3% (inactive),-0.423 (inactive),1.2e-05 (inactive),0.00479 (inactive),inactive,6.85% (inactive) and -4.63% (inactive),0.287% (inactive),58.3% (active),
CNC(=O)Oc1ccc2c(c1)[C@]1(C)CCN(C)[C@@H]1N2C,21.6% (inactive),88.6%,-22.9% (inactive),104%,-2.43,-0.577,-0.583,-6.41% (inactive),-0.435 (inactive),1.7e-05 (inactive),0.00657 (inactive),inactive,-0.375% (inactive) and -9.03% (inactive),15.2% (inactive),36.1% (inactive),
CC1CCc2cc(F)cc3c(=O)c(C(=O)O)cn1c23 (stereo not given),3.7% (inactive),100%,-103% (inactive),114%,-0.137,-0.228,0.466,13.3% (inactive),-0.526 (inactive),-7.5e-05 (inactive),0.00491 (inactive),inactive,-5.13% (inactive),9.82% (inactive),32.9% (inactive),
Cc1cc(C(C)(C)C)cc(C)c1CC1=NCCN1,8.7% (inactive),94.6%,-76.9% (inactive),129%,0.444,-0.489,-0.727,5.79% (inactive),-0.464 (inactive),-7.1e-05 (inactive),0.00474 (inactive),inactive,-10% (inactive) and -5.2% (inactive),2.07% (inactive),45.9% (inactive),
Nc1ccc(C(=O)O)c(O)c1,3.1% (inactive) and 6.7% (inactive),99.9% and 81.7%,-66.9% (inactive) and -44% (inactive),121% and 120%,0.96 and 0.975,-0.574 and 0.166,0.314 and -1.51,3.59% (inactive) and 13.3% (inactive),-0.483 (inactive) and -0.504 (inactive),-1.6e-05 (inactive) and -1e-05 (inactive),0.00463 (inactive) and 0.00637 (inactive),inactive,-10.5% (inactive) and -2.41% (inactive),5.21% (inactive) and 16.9% (inactive),9.44% (inactive) and 29.7% (inactive),
CNCCC(Oc1ccc(C(F)(F)F)cc1)c1ccccc1 (stereo not given),10.2% (inactive),100%,-36.9% (inactive),127%,-0.242,0.755,0.581,12.4% (inactive),-0.447 (inactive),-4.5e-05 (inactive),0.00359 (inactive),inactive,1.27% (inactive) and 34.8% (inactive),21% (inactive),34.3% (inactive),
Oc1c(I)cc(Cl)c2cccnc12,-1.7% (inactive),76.8%,-52% (inactive),108%,-0.367,0.593,-0.324,23.4% (inactive),-0.459 (inactive),-3.6e-05 (inactive),0.00439 (inactive),inactive,-0.595% (inactive),0.651% (inactive),31.6% (inactive),
COc1cc2nc(N3CCN(C(=O)C4COc5ccccc5O4)CC3)nc(N)c2cc1OC (stereo not given),-4.2% (inactive),100%,-103% (inactive),123%,0.0825,-0.753,-0.892,-0.493% (inactive),-0.435 (inactive),-3.3e-05 (inactive),0.00431 (inactive),inactive,-6.99% (inactive) and 1.78% (inactive),5.11% (inactive),24.7% (inactive),
CN1CCN(C2=Nc3cc(Cl)ccc3Nc3ccccc32)CC1,,,-176% (inactive),132%,-0.235,0.0948,0.322,-0.493% (inactive),-0.457 (inactive),-6.9e-05 (inactive),,inactive,-2.62% (inactive) and 13.2% (inactive),2.76% (inactive),60.3% (active),0.00391 (inactive)
C=CCNc1nc(C2(C)CC3(CC(C)(C)OC3=O)C(=O)O2)cs1 (stereo not given),,,-142% (inactive),155%,0.249,-0.125,-1.68,-2.07% (inactive),-0.315 (inactive),-1.4e-05 (inactive),,inactive,6.21% (inactive),,,0.0082 (inactive)
CN(C)CCCN1c2ccccc2CCc2ccccc21,,,-9.2% (inactive),128%,-0.894,-0.347,2.03,-12.3% (inactive),-0.545 (inactive),-3.3e-05 (inactive),0.00498 (inactive),inactive,-3.09% (inactive) and 37.3% (inactive),-11.2% (inactive),5.17% (inactive),
O=c1/c(=C/c2ccccn2)sc2n1CN(c1ccccc1)CN=2,,,15.3% (inactive),137%,0.878,0.58,-0.986,34.2% (inactive),-0.4 (inactive),-4.8e-05 (inactive),,inactive,32% (inactive),,,0.00773 (inactive)
O=C(NC1CCCCC1)[C@H](O)[C@@H](O)C(=O)NC1CCCCC1,,,-94% (inactive),140%,-1.12,0.563,0.453,5.57% (inactive),-0.381 (inactive),-4.7e-05 (inactive),,inactive,-2.73% (inactive),,,0.00717 (inactive)
COc1cccc(C(=O)OCCN(C)C(C)(C)C)c1,,,-23.7% (inactive),128%,0.369,1.71,-0.0558,17% (inactive),-0.414 (inactive),-3.4e-05 (inactive),,inactive,31.9% (inactive),,,0.00557 (inactive)
O=C(O)c1ccc(COCC(F)(F)C(F)F)o1,,,-92.5% (inactive),150%,-0.0306,-1.01,0.623,5.26% (inactive),-0.428 (inactive),-0.000116 (inactive),0.00477 (inactive),inactive,25% (inactive),,,
CC1(C)S[C@@H]2[C@H](NC(=O)[C@H](N)c3ccccc3)C(=O)N2[C@H]1C(=O)O,,,-51.2% (inactive),131%,-0.832,-1.51,1.6,-8.38% (inactive),-0.459 (inactive),1.8e-05 (inactive),0.0053 (inactive),inactive,-0.692% (inactive),7.78% (inactive),28.7% (inactive),
CC[C@H]1CN2CCc3cc(OC)c(OC)cc3[C@@H]2C[C@@H]1C[C@H]1NCCc2cc(OC)c(OC)cc21,,,103% (active),103%,0.501,-0.649,0.619,11.3% (inactive),-0.553 (inactive),-3.6e-05 (inactive),0.00425 (inactive),inactive,69.7% (active) and 130% (active),-28.7% (inactive),103% (active),
COc1ccc(-c2coc3cc(O)cc(O)c3c2=O)cc1,9.1% (inactive),116%,,,-0.996,0.921,0.72,10.2% (inactive),-0.544 (inactive),-4.1e-06 (inactive),0.00576 (inactive),inactive,-12.4% (inactive),-90.2% (inactive),-200% (inactive),
C=C(Br)CN1CCN(CC(=C)Br)CC1,,,-179% (inactive),175%,2.33,-0.834,-0.983,17% (inactive),-0.428 (inactive),-2.9e-05 (inactive),,inactive,5.24% (inactive),,,0.00828 (inactive)
CCCc1nnc(SCc2ccc(OCC)cc2)n1N,,,-86% (inactive),147%,-0.133,1.35,1.37,7.48% (inactive),-0.421 (inactive),-1.6e-05 (inactive),,inactive,28.9% (inactive),,,0.00481 (inactive)
CC1=NS(=O)(=O)c2cc(Cl)ccc2N1,,,-68% (inactive),105%,0.557,0.773,-0.365,19.2% (inactive),-0.43 (inactive),-5.9e-05 (inactive),0.00504 (inactive),inactive,-5.98% (inactive) and 10.3% (inactive),15.7% (inactive),41.7% (inactive),
